Assay outcomes from PubChem BioAssay.
Pf Dd2 inh – inhibitors of Plasmodium falciparum Dd2 growth. Potency, µM (doses to about 28.9 µM), inactives show at the top dose activity, negative = inhibition, hits mostly inhibitors. AID 1347417. actives 4.3% (n = 120,000). P. falciparum Dd2 growth, SYBR Green, 72 h; active = well fitted inhibition curve with a large enough effect;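 also: plate controls were DMSO vehicle for no effect and reference drug for full effect; nearly all actives have a fitted effect of over 65% in size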
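Infected erythrocytes (Dd2, 0.3% parasitemia, 2.5% hematocrit final) are added to compound in RPMI-1640/Albumax II medium, grown 72 h at 37C in low oxygen, then lysed with saponin/Triton-X containing SYBR Green and read by fluorescence.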
The depositor's hits bear a star; i = inactive; [ ] = dose if it differs, or a comment. The entries come from a sample that favours hits as a whole. Potency is read from the fitted curve at half-maximal effect.

SMILES	Pf Dd2 inh
O=C(CCc1cc2n(n1)CCCNC2)N1CCCN(c2ccncc2)CC1	-0.6%
Cc1ccc2c(n1)N(C)[C@H](CO)CCN(Cc1ccc(F)cc1)C2	-2.9%[44.1 µM]
CSc1ccc(-c2ccc3c(c2)C(=O)N2CCN(C(=O)CC(C)(C)C)C[C@@H]2C(=O)N3)cc1	5.62µM*
CCOC(=O)c1cc(-c2ccccc2)n(CCC(=O)Nc2ccc(C)cc2Cl)c1C	-47.1%
Cc1ccccc1-c1nc2cc(NC(=O)Cc3ccc(Cl)cc3)ccc2o1	3.0%
COC(=O)c1ccc2nc(C[C@@H]3C[C@@H](C(C)C)[C@H](CNC(=O)C4CCCCC4)C=C3C)[nH]c2c1	11.2µM*
Fc1ccc(CCNc2nccc(-c3cccnc3)n2)cc1	-27.2%
Cc1cccc(-c2cc(-c3ccccc3)nc(SCC(=O)Nc3ccccc3)c2C#N)c1	13.3%
CCc1ccc(NC(=O)CC2C(=O)N(c3ccc(C)cc3)C(=O)N2C2CCCC2)cc1 (stereo not drawn)	11.2µM*
COCCCNc1ncnc2c1CN(C1CCNC1)C(=O)CN2C (stereo not drawn)	7.4%
Cc1noc(C)c1C(=O)N1CCn2c(nnc2-c2cncc(Br)c2)C1	-6.3%
CC1(C)C(=O)N(CC2CCOCC2)[C@H]2CN(Cc3cccc(OC(F)(F)F)c3)C[C@H]2[S+]1(=O)[O-]	-8.8%
COC(=O)CNC(=O)c1nc(-c2ccc(Cl)cc2Cl)c2ccccn12	21.3%
COc1ccc2[nH]cc(CCNC(=O)Nc3c(C)cccc3C)c2c1	i
CN1c2cc(C(=O)NCc3cccc(Cl)c3)ccc2C(=O)N2CCCCCC21 (stereo not drawn)	i
C[C@]1(CO)[C@H]2Cc3sc(NC(=O)COc4ccccc4)nc3[C@@H](CC(=O)O)[C@]2(C)CC[C@H]1O	-0.6%
CCc1ccccc1NC(=O)c1cc(-c2ccc(Cl)s2)nc2ccccc12	-5.4%
CCn1cc(CN2CCCC(c3nc4c(C)cccc4[nH]3)C2)cc1C#N (stereo not drawn)	12.6µM*
O=C(NC1CC1)c1ccc2nnc(-c3ccc(Cl)cc3)n2c1	7.1%
Cc1cc(-c2ccc(C)c(S(=O)(=O)NCc3cccc(Br)c3)c2)on1	19.5%
COc1ccc(-n2nc(C3CCN(C(=O)c4ccc(F)cc4)CC3)[nH]c2=O)cc1	i
COc1ccc(-c2noc(CN(C(=O)C(C)Oc3ccc(C)cc3)C(C)C)n2)cc1 (stereo not drawn)	10µM*
O=C(C1CCCCC1)N1CC[C@H](c2nc3ccccc3s2)C1	-25.5%[44.1 µM]
CCc1ccc(C(=O)N2CCC(N3C(=O)CCC3C(N)=O)CC2)cc1 (stereo not drawn)	-5.9%
O=C(NC1CCN(c2cc(-c3ccccc3)[nH]n2)C1)c1ccc(F)c(F)c1 (stereo not drawn)	-24.0%
SMILES	Pf Dd2 inh
Cc1nc(N2CCC(NC(=O)c3ccccc3Cl)CC2)cc(C(F)(F)F)n1	i
COCCCNC(=O)c1cnn(-c2ccc(F)cc2F)c1C1CCNCC1	-2.9%
Cc1cn2nc(C(=O)N3CCCC3)cc2c(N(C)Cc2ccccc2)n1	-4.3%
COCC1(CNCc2cn(C)c3ccccc23)C[C@@H](O)[C@@H](O)C1 (stereo partly drawn)	i
FC(F)(F)c1ccc(O[C@H]2COCCN(Cc3cccnc3)C2)nc1	-5.2%[44.1 µM]
COc1ccc(-c2ccc3nc(-c4ccc(SC)cc4)oc3c2)c(OC)c1OC	i
Cc1nn(CCC#N)c(C)c1[C@@H]1C=C[C@@H](NC(=O)Nc2ccccc2)C1	-15.7%[44.1 µM]
O=C(CCc1cccc(F)c1)N1CCC(C(=O)O)(n2cccn2)CC1	-7.3%
CC1Oc2ccc(NC(=O)c3cccs3)cc2CN(Cc2ccccc2)C1=O (stereo not drawn)	i
Cc1cccc(C)c1CN1CCCC12Cc1ccccc1CNC2=O (stereo not drawn)	2.51µM*
CCCc1cc(=O)oc2c3c(ccc12)OCN(Cc1ccccc1OC)C3	3.16µM*
Cc1cc(NC(=O)N2CC=C(c3c[nH]c4ccccc34)CC2)ccc1Br	-2.7%
O=C(CCC1CCN(c2cc(NC3CC3)ncn2)CC1)NCC1CC1	-25.3%
CC1=C[C@@H](CNC(=O)CC2(CC(=O)O)CCCC2)[C@H](C(C)C)C[C@H]1Cc1nc2ccc(F)cc2[nH]1	i
O=C(O)C[C@@H]1CCN(C(=O)Nc2ccccc2)C[C@@H]1CCN1CCN(c2ccc(F)cc2)CC1	i
O=C(c1ccc(CS(=O)(=O)c2c(Cl)cccc2Cl)o1)N1CCN(c2ccccc2)CC1	11.2µM*
O=[S+]1([O-])NC2(CCCN(Cc3cccc(C(F)(F)F)c3)C2)COc2ccccc21 (stereo not drawn)	i
OCc1ccc(CNC2(Cc3cc(COc4ccccc4)on3)COC2)o1	-28.7%[44.1 µM]
Cc1ccc(CSC2=Nc3ccccc3C3=NC(CC(=O)NCc4cccs4)C(=O)N23)c(C)c1 (stereo not drawn)	13.3%
CC1CCC(NC(=O)c2ccc3c(c2)N(Cc2ccccc2F)C(=O)c2ccccc2S3(=O)=O)CC1 (stereo not drawn)	-13.5%
CC(C)CNc1ccc2c(n1)C(C)(C(=O)N1CCC1)CN(Cc1ccccc1)C2 (stereo not drawn)	i
Cc1ccc(C)c(C(=O)NCc2nnc3cc(-c4nc(C(C)C)no4)ccn23)c1	i
COCCC(=O)N1CCC2(CCN(Cc3cccc(C)c3)CC2)C(CO)C1 (stereo not drawn)	-8.7%
